ChEMBL document CHEMBL1961873, “Compounds: GSK PKIS; Assays: Nanosyn kinase panel” (2012)

Legend:
[1] = biological target: Sphingosine kinase 1 (Homo sapiens) (UniProt Q9NYA1); details: at 1 µM;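 also: mean SPHK1 inhibition value reported from the GSK PKIS kinase panel screen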
[2] = biological target: T1, Sphingosine kinase 2 (Homo sapiens) (UniProt Q9NRA0); details: at 0.1 µM
T1 sequence (whole entry): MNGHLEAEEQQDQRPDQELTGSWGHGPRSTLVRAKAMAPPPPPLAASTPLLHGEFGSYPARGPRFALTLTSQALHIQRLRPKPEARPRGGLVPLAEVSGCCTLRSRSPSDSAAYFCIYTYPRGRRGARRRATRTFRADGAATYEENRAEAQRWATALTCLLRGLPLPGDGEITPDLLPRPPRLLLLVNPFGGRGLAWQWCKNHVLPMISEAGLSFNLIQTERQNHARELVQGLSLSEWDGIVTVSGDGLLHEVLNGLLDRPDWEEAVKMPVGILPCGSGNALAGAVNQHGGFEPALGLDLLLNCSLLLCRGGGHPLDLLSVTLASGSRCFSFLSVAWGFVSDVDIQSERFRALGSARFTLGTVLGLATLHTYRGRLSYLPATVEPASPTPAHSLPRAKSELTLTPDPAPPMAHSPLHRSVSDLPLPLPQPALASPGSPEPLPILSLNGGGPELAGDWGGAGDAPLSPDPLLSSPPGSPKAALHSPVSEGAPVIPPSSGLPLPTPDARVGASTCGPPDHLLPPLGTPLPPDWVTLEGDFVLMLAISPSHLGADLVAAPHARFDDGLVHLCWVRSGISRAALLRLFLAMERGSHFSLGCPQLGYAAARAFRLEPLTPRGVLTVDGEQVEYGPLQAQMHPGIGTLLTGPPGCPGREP

[3] = biological target: T1, Sphingosine kinase 2 (Homo sapiens); details: at 1 µM
[4] = biological target: Casein kinase II subunit alpha (Homo sapiens) (UniProt P68400); details: at 0.1 µM
[5] = biological target: Casein kinase II subunit alpha (Homo sapiens) (UniProt P68400); details: at 1 µM
[6] = biological target: T2, Inhibitor of nuclear factor kappa-B kinase subunit alpha (Homo sapiens) (UniProt O15111); details: at 0.1 µM
T2 sequence (whole entry): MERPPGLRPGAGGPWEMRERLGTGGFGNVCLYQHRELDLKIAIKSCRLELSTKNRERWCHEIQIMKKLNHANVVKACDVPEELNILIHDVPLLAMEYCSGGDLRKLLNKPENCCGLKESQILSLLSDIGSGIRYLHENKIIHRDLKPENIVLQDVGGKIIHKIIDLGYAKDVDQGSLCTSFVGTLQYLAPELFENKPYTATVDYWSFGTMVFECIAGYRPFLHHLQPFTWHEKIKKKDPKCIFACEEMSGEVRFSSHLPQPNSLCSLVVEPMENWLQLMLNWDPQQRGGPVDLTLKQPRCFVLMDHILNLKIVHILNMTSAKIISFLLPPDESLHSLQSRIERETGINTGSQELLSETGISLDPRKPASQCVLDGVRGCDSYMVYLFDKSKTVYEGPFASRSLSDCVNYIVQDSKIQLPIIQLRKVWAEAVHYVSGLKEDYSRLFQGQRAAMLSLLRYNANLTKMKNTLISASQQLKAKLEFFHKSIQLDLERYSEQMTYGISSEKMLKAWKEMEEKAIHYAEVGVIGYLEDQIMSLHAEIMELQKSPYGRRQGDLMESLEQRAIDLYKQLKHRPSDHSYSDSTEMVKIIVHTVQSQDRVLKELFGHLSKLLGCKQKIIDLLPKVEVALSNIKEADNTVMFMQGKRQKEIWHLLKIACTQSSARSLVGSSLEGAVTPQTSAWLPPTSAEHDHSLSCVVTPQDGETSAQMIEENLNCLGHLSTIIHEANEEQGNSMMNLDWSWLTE

[7] = biological target: T2, Inhibitor of nuclear factor kappa-B kinase subunit alpha (Homo sapiens); details: at 1 µM
[8] = biological target: T3, Inhibitor of nuclear factor kappa-B kinase subunit beta (Homo sapiens) (UniProt O14920); details: at 0.1 µM
T3 sequence (whole entry): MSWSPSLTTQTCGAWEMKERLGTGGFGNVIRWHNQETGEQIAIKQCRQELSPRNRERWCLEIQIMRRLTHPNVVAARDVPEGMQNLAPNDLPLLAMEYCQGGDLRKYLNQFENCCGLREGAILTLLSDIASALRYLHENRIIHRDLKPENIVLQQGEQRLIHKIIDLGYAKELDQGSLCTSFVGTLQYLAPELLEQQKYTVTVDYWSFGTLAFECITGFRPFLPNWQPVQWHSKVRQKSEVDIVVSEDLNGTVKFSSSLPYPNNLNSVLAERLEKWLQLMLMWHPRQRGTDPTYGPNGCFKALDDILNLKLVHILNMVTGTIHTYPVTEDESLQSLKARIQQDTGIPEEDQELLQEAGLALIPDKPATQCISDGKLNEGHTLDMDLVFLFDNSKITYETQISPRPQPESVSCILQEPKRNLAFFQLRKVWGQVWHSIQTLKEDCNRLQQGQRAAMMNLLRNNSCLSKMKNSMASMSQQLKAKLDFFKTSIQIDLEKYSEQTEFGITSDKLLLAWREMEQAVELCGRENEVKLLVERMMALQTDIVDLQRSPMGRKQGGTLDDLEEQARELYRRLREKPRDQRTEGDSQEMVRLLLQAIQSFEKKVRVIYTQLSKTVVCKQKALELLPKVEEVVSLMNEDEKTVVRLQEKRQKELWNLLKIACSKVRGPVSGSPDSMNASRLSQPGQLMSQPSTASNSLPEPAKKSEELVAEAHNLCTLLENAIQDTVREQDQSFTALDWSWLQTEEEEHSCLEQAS

[9] = biological target: T3, Inhibitor of nuclear factor kappa-B kinase subunit beta (Homo sapiens); details: at 1 µM
[10] = biological target: T4, Inhibitor of nuclear factor kappa-B kinase subunit epsilon (Homo sapiens) (UniProt Q14164); details: at 0.1 µM
T4 sequence (whole entry): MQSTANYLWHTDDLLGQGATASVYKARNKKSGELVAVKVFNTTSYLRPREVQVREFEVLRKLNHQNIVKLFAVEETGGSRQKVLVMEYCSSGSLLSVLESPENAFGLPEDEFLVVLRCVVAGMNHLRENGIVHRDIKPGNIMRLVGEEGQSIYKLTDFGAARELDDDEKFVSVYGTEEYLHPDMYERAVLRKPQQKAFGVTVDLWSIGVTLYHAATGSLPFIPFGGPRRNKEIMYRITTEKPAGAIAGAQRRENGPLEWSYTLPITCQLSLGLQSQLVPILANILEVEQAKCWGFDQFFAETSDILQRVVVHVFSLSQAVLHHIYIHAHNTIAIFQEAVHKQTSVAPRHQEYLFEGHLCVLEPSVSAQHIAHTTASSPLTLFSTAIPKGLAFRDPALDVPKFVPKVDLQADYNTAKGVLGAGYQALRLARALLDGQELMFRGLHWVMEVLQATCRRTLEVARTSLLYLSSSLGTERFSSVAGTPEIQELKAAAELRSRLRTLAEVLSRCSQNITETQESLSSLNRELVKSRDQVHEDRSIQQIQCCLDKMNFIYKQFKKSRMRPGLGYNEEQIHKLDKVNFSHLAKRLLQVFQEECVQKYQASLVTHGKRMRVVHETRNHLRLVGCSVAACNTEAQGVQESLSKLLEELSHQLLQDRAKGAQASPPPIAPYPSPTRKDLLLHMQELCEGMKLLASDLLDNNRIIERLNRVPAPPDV

[11] = biological target: T4, Inhibitor of nuclear factor kappa-B kinase subunit epsilon (Homo sapiens); details: at 1 µM
[12] = biological target: T5, Serine/threonine-protein kinase Nek1 (Homo sapiens) (UniProt Q96PY6); details: at 0.1 µM
T5 sequence (whole entry): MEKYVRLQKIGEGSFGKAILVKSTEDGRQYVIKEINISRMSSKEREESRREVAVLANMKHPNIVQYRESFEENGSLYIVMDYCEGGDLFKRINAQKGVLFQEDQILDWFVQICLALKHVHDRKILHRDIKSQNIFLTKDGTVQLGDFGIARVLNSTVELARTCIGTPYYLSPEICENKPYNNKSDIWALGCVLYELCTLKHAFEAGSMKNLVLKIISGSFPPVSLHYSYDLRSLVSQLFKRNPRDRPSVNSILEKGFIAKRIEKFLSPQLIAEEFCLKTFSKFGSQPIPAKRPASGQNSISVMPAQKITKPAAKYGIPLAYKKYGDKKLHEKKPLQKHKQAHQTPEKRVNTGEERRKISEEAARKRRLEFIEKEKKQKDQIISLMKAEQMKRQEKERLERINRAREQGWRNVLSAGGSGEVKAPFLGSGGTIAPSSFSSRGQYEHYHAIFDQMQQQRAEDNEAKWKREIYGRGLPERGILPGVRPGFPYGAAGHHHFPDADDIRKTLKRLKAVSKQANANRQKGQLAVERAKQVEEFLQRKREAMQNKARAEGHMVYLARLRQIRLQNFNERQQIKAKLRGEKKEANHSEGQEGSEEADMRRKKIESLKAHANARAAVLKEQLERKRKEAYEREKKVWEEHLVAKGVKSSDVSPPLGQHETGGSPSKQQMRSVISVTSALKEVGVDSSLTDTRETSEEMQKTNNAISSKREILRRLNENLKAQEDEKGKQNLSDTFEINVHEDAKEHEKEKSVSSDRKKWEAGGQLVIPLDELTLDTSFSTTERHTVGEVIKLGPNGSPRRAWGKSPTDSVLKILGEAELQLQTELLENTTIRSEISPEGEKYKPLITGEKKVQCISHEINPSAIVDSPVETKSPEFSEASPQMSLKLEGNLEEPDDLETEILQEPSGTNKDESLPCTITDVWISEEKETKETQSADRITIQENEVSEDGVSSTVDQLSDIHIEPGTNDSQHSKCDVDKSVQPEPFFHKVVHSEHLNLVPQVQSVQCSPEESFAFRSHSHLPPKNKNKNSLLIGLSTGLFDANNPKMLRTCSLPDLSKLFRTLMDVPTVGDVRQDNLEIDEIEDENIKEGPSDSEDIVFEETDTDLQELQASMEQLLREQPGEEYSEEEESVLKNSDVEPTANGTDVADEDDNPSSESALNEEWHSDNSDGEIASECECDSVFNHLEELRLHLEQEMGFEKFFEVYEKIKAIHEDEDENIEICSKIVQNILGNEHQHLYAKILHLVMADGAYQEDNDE

[13] = biological target: T5, Serine/threonine-protein kinase Nek1 (Homo sapiens); details: at 1 µM
[14] = biological target: T6, Serine/threonine-protein kinase Nek2 (Homo sapiens) (UniProt P51955); details: at 0.1 µM
T6 sequence (whole entry): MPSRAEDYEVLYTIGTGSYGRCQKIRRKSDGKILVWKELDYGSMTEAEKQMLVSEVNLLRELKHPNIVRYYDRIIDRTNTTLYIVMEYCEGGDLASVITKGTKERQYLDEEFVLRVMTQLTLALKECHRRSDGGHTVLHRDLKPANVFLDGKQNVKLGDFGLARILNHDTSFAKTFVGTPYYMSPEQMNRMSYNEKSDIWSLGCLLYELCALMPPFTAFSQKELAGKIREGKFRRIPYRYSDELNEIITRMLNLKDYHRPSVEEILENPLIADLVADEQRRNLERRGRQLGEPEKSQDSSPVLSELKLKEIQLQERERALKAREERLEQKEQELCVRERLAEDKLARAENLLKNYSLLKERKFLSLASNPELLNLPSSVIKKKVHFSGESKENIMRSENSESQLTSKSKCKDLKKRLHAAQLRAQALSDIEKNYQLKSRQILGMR

[15] = biological target: T6, Serine/threonine-protein kinase Nek2 (Homo sapiens); details: at 1 µM
[16] = biological target: Serine/threonine-protein kinase Nek6 (Homo sapiens) (UniProt Q9HC98); details: at 0.1 µM
[17] = biological target: Serine/threonine-protein kinase Nek6 (Homo sapiens) (UniProt Q9HC98); details: at 1 µM
[18] = biological target: Serine/threonine-protein kinase Nek7 (Homo sapiens) (UniProt Q8TDX7); details: at 0.1 µM
[19] = biological target: Serine/threonine-protein kinase Nek7 (Homo sapiens) (UniProt Q8TDX7); details: at 1 µM
[20] = biological target: T7, Serine/threonine-protein kinase Nek9 (Homo sapiens) (UniProt Q8TD19); details: at 0.1 µM;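 also: reported value is the mean percent inhibition of NEK9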
T7 sequence (whole entry): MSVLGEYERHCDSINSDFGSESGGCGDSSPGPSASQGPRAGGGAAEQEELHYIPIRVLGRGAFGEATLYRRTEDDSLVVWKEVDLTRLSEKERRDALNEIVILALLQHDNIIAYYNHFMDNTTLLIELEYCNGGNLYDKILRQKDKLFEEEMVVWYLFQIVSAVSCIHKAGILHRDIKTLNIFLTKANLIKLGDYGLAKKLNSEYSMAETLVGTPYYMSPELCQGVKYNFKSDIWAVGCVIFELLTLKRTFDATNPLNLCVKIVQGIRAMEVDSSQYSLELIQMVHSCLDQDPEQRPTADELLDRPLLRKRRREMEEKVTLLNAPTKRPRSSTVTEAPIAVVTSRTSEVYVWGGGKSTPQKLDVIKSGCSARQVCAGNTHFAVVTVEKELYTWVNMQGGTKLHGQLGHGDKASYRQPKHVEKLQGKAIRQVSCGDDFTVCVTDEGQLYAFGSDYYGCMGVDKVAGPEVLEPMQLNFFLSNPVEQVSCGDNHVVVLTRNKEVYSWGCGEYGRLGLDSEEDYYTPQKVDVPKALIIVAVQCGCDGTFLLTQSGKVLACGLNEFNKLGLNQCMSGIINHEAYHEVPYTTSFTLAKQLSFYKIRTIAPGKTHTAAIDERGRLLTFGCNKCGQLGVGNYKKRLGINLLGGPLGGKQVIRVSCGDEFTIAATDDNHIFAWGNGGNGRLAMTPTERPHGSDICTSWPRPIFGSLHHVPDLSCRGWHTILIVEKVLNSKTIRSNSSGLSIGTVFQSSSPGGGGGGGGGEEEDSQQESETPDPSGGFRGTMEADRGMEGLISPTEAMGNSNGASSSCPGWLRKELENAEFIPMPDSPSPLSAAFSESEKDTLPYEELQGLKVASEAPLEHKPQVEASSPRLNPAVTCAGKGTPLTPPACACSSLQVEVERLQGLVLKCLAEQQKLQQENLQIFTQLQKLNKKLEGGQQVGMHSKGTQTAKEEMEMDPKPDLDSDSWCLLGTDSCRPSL

Serine/threonine-protein kinase Nek6 (Homo sapiens), sequence (Q9HC98 whole entry): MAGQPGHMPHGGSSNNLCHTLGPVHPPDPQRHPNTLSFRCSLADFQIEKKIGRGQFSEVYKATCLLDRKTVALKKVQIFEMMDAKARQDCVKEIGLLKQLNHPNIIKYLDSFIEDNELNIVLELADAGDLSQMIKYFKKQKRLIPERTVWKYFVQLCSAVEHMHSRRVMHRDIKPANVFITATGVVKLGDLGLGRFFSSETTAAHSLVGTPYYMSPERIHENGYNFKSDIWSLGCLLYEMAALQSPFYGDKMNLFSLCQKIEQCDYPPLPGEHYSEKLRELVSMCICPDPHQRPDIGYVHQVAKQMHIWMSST
Casein kinase II subunit alpha (Homo sapiens), sequence (P68400 whole entry, looked up): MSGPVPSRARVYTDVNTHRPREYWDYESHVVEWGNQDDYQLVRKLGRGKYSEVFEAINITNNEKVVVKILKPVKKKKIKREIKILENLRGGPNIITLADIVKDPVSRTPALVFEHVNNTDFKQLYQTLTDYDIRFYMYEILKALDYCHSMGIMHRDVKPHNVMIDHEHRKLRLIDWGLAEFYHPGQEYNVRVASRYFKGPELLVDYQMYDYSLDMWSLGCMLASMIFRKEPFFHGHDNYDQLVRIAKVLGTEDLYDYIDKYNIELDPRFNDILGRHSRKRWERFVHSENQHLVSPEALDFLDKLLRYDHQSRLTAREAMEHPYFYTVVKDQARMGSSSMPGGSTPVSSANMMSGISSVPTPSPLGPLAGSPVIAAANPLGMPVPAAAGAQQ
Serine/threonine-protein kinase Nek7 (Homo sapiens), sequence (Q8TDX7 whole entry, looked up): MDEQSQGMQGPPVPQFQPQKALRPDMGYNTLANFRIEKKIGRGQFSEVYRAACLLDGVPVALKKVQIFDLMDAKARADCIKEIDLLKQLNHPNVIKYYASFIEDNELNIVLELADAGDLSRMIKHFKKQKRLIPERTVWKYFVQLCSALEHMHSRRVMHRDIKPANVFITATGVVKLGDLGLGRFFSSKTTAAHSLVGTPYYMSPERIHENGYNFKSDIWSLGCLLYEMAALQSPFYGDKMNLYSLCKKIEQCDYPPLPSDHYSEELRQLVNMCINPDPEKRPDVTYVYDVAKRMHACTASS
Sphingosine kinase 1 (Homo sapiens), sequence (Q9NYA1 whole entry): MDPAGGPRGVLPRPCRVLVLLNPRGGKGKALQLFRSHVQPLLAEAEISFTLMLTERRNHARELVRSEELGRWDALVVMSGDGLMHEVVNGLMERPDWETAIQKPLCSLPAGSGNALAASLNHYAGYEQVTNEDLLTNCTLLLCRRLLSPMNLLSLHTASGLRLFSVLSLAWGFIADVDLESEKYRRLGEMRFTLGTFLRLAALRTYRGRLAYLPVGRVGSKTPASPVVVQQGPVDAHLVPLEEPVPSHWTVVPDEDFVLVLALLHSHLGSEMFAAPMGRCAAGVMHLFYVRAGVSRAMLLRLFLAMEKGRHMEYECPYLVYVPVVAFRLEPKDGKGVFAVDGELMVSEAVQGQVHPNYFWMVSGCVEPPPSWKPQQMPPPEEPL

Q: Which results are given for COc1ccc(C2=C(N3CCc4ccccc43)C(=O)NC2=O)cc1?
A: inhibition [1]: -5.21%; inhibition [2]: 0.83%; inhibition [3]: 0.21%; inhibition [4]: 5.6%; inhibition [5]: 6.96%; inhibition [6]: 9.04%; inhibition [7]: 6.68%; inhibition [8]: 6.54%; inhibition [9]: 3.83%; inhibition [10]: 13.5%; inhibition [11]: 19.1%; inhibition [12]: 2.77%; inhibition [13]: 5.54%; inhibition [14]: 5.3%; inhibition [15]: 6.47%; inhibition [16]: 2.74%; inhibition [17]: 1.65%; inhibition [18]: 3.11%; inhibition [19]: 3.74%; inhibition [20]: 11.3%
